Measurements: the supplement of paper PMC10849652
The full data set covers some 7,900 targets. This sample favours those with a hit. About 0.6% of all pairs of compound and target were hits. Unmarked numbers belong to inactive results.

Compound: CC(C)C1=C2N=C(C=C(N2N=C1)NCC3=CC=CC=C3)NCCCCCCN
Experiment: log2 fold change, soluble protein after heating vs DMSO (PISA); higher = thermal stabilisation; K562 cells, 10 uM, 30 min; active = over 0.2 and 3.5 SD of the protein, either way, in both replicates (recomputed)
Outline: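 Values are thermal stability changes relative to control samples and are taken from duplicates. They are stated as log2 fold changes. Before quantification by TMTpro 16plex LC-MS/MS with equalised channel sums, K562 cells at 2×10^6 cells/mL were treated with 10 μM compound for 30 min, heated in aliquots for 3 min across 48°C-58°C, pooled, extracted in PBS with 0.5% NP-40 at 4°C, and centrifuged at 21,000xg for 90 min to give the soluble supernatant.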

Sequence of UniProt P55084 (P55084 whole entry, looked up): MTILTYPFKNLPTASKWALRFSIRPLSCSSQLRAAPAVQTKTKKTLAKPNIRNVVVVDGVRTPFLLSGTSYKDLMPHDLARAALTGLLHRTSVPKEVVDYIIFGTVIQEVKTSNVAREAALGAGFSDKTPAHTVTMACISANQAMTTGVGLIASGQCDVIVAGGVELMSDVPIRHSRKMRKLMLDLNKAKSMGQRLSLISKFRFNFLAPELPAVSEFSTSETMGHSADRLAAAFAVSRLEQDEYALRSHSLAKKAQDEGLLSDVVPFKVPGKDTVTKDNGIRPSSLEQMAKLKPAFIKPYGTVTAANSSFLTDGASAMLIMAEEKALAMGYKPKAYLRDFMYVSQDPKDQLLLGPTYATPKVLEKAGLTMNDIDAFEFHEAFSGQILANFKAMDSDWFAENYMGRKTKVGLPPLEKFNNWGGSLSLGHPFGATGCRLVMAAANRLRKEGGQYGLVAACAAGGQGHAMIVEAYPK
Sequence of UniProt Q53R41 (Q53R41 whole entry, looked up): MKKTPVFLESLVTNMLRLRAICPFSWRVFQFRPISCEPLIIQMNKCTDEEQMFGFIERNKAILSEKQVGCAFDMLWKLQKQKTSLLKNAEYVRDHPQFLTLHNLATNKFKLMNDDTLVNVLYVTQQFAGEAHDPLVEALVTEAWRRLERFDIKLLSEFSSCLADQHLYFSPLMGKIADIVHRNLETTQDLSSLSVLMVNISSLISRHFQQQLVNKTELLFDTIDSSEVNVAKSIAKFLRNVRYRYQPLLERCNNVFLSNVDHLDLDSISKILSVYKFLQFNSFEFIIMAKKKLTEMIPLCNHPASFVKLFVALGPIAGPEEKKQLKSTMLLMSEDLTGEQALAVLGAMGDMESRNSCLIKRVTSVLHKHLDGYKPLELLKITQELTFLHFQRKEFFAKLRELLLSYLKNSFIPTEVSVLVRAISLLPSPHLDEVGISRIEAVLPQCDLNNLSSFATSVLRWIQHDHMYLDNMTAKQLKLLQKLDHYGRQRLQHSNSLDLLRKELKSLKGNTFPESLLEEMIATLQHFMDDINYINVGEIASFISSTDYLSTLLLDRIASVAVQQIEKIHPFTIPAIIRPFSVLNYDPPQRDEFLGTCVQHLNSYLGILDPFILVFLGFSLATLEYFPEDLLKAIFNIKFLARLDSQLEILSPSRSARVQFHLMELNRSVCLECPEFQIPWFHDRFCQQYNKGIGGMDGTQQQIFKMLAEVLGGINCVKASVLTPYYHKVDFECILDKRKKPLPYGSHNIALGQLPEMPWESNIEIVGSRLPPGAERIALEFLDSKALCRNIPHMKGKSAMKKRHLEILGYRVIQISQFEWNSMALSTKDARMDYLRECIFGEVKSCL
Sequence of UniProt Q9NZC3 (Q9NZC3 whole entry, looked up): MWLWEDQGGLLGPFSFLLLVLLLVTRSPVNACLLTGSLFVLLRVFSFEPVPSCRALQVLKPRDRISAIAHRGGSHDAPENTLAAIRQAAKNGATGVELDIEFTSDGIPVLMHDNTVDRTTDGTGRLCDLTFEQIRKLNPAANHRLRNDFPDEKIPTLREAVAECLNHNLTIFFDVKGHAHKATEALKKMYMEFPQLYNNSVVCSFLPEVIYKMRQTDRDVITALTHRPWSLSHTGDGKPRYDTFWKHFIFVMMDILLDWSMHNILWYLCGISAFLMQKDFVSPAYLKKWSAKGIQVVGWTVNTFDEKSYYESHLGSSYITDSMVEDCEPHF
Sequence of UniProt P16278 (P16278 whole entry, looked up): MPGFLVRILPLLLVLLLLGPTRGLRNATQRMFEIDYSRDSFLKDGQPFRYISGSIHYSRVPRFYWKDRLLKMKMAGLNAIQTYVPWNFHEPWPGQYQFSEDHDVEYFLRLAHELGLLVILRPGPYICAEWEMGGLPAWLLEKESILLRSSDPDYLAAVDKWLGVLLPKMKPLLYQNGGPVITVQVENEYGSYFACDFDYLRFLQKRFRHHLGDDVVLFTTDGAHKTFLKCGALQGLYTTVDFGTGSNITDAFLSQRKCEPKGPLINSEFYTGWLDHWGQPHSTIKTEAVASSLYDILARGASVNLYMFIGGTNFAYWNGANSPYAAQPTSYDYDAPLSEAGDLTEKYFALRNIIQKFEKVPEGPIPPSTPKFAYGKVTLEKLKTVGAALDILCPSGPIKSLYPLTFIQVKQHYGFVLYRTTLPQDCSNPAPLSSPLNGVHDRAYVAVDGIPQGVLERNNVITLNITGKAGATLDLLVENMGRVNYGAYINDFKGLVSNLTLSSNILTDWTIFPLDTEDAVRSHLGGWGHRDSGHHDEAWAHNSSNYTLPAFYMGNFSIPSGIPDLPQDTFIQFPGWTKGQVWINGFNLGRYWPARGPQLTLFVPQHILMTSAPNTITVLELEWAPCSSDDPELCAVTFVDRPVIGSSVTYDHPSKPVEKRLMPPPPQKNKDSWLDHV
Sequence of UniProt P29083 (P29083 whole entry, looked up): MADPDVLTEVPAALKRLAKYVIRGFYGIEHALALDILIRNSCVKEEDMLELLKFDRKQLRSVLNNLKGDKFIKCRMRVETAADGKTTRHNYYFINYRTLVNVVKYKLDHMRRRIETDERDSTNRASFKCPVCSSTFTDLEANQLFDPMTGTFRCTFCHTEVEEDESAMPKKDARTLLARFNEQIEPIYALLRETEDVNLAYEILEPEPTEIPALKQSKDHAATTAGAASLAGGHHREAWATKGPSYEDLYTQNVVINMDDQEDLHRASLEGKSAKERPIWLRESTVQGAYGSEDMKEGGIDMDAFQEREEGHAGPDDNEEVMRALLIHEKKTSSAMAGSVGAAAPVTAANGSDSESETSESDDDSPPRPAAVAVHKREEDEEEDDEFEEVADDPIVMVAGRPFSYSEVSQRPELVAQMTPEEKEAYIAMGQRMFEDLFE
Sequence of UniProt P52597 (P52597 whole entry, looked up): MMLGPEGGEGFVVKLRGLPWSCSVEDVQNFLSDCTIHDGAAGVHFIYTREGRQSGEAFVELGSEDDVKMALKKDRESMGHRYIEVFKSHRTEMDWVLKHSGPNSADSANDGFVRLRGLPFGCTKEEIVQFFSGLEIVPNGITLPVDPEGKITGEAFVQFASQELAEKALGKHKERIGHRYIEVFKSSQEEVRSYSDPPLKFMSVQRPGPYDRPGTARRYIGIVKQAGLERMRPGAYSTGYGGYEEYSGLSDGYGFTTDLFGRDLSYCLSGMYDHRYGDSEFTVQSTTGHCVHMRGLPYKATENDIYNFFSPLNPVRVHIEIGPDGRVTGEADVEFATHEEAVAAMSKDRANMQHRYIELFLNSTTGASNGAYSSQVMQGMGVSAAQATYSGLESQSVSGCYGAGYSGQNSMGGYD
Sequence of UniProt Q49A26 (Q49A26 whole entry, looked up): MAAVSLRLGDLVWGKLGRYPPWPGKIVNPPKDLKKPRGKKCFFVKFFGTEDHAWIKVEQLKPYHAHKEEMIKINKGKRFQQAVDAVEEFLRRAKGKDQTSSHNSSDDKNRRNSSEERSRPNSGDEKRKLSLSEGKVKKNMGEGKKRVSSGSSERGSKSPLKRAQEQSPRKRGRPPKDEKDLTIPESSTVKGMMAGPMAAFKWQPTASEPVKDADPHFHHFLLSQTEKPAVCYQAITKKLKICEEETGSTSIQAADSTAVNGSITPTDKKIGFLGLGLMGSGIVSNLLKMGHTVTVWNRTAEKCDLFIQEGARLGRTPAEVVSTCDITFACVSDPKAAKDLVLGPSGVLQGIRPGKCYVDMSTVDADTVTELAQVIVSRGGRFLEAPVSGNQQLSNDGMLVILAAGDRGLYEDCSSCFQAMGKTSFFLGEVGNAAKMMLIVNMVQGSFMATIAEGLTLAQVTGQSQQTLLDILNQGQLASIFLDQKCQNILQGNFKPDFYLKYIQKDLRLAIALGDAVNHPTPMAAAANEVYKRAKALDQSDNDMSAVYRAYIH
Sequence of UniProt Q00403 (Q00403 whole entry, looked up): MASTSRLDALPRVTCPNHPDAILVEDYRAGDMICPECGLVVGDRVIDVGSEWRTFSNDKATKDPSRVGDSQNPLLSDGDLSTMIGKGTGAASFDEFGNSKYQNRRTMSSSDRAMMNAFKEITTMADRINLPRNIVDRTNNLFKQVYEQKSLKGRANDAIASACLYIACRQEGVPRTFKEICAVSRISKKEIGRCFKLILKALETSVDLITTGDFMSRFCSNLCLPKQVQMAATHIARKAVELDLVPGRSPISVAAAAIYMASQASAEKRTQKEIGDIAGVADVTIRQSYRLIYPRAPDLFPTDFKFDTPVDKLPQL
Sequence of UniProt Q86UL3 (Q86UL3 whole entry, looked up): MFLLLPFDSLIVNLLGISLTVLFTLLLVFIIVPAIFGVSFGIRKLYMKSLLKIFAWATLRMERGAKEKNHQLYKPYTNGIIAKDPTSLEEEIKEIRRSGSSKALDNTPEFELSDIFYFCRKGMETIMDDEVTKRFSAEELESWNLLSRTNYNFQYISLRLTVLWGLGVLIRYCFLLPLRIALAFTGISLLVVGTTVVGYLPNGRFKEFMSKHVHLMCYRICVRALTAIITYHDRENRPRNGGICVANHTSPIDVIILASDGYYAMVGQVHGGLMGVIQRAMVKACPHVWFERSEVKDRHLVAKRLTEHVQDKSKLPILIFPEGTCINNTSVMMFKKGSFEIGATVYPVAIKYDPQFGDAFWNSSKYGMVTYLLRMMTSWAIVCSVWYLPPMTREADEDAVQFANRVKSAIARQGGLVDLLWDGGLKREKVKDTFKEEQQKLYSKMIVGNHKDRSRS
Sequence of UniProt P49841 (P49841 whole entry, looked up): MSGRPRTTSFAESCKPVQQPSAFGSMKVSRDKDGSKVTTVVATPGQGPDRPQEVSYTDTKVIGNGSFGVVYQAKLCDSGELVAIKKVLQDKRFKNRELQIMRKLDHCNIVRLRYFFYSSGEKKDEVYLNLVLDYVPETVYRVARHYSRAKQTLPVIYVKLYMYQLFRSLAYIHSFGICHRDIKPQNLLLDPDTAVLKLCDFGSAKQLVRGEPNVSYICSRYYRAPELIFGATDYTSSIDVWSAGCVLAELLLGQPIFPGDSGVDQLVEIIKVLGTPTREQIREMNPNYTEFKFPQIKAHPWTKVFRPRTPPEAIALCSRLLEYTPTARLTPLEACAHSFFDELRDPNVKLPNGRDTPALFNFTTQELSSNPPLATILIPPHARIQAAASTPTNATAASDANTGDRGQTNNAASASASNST

| Target | log2 fold change |
| --- | --- |
| HMGB3 (UniProt O15347) | 0.068 |
| HNRNPUL1 (UniProt Q9BUJ2) | 0.007 |
| FANCD2 isoform 1 (UniProt Q9BXW9) | -0.354 (active) |
| HOOK3 (UniProt Q86VS8) | -0.138 |
| HECTD1 (UniProt Q9ULT8) | -0.091 |
| HDGFL2 (UniProt Q7Z4V5) | -0.017 |
| GTF2E1 (UniProt P29083) | -0.147 |
| IFI30 (UniProt P13284) | 0.087 |
| GSK3B isoform 2 (UniProt P49841) | 0.004 |
| GIGYF2 (UniProt Q6Y7W6) | -0.115 |
| GPAT4 (UniProt Q86UL3) | 0.145 |
| HTATIP2 isoform 3 (UniProt Q9BUP3) | -0.182 |
| H2AZ1 (UniProt P0C0S5) | -0.022 |
| IFRD2 isoform 2 (UniProt Q12894) | 0.07 |
| GEMIN5 (UniProt Q8TEQ6) | -0.422 (active) |
| HIC2 (UniProt Q96JB3) | -0.07 |
| GTF2B (UniProt Q00403) | -0.125 |
| IDH3A (UniProt P50213) | 0.034 |

| Target | log2 fold change |
| --- | --- |
| HNRNPF (UniProt P52597) | -0.279 (active) |
| GAGE12F (UniProt P0CL80) | 0.015 |
| GDE1 (UniProt Q9NZC3) | 0.067 |
| GLB1 (UniProt P16278) | -0.282 (active) |
| FASTKD1 (UniProt Q53R41) | -0.047 |
| GALNT4 (UniProt Q8N4A0) | -0.041 |
| HHEX (UniProt Q03014) | -0.113 |
| HPCAL1 (UniProt P37235) | -0.081 |
| GNG5 (UniProt P63218) | 0.109 |
| GLYR1 (UniProt Q49A26) | -0.057 |
| HLTF (UniProt Q14527) | 0.332 (active) |
| GTF2E2 (UniProt P29084) | -0.137 |
| HADHB (UniProt P55084) | 0.37 |
| HBZ (UniProt P02008) | 0.102 |
| FBXO42 (UniProt Q6P3S6) | -0.169 |
| GALNT11 (UniProt Q8NCW6) | 0.015 |
| GNB2 (UniProt P62879) | 0.022 |
